In PubChem BioAssay AID371 (SRMLSC, 2006):
Out of some 3,300 compounds screened, about 280 (8.5%) were called active.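 Rule for the calls: active = mean growth inhibition over the two runs of 50% or more; inactive = mean growth inhibition under 50%.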 Shown is part of a subset that was picked to be rich in actives.

Assay: A549 NSCLC cell proliferation inhibitors – ATP luminescence, human non-small cell lung line, primary screen (AID 371);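 note: compound exposure lasted 72 h before the ATP read; 0% = untreated cell signal and 100% = no luminescence left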
Details: at 10 µM, hits give high values

Row | Structure (SMILES) | growth inhibition
1 | COc1ccc(OC)c(C2C(C(=O)c3ccco3)=C(O)C(=O)N2CCCN2CCOCC2)c1 (stereo unspecified) | 4.05% (inactive)
2 | COc1cccc(C2C(C(=O)c3cc4ccccc4o3)=C(O)C(=O)N2CCN(C)C)c1OC (stereo unspecified) | 1.22% (inactive)
3 | CCC(NC(=O)Nc1nnc(C(F)(F)F)s1)(C(F)(F)F)C(F)(F)F | 81.7% (active)
4 | O=C(O)C1CSC(CCc2ccccc2)N1 (stereo unspecified) | 5.85% (inactive)
5 | OCCNc1ncnc2c1c(-c1ccccc1)c(-c1ccccc1)n2Cc1ccco1 | 53.2% (active)
6 | CCc1cc2c(=O)c(-c3nc4ccccc4[nH]3)coc2cc1OC(=O)N1CCOCC1 | -4.96% (inactive)
7 | Cc1nc2sccn2c(=O)c1CCN1CCC(=C(c2ccc(F)cc2)c2ccc(F)cc2)CC1 | 92.5% (active)
8 | CCOc1nc(-c2ccncc2)nc2ccccc12 | 10.3% (inactive)
9 | O=C1NC(=O)C(c2cn(-c3ccccc3)nc2-c2ccc(F)cc2)N1 (stereo unspecified) | 10.6% (inactive)
10 | CN1CCN(c2ncnc3c2[nH]c2ccc(F)cc23)CC1 | 18.6% (inactive)
11 | CN1CCN(Cc2c(O)ccc3c(-c4ccccc4)cc(=O)oc23)CC1 | 8.11% (inactive)
12 | Cc1ccc2[nH]c3c(c2c1)CN(C(=O)CN1CCN(c2ccccn2)CC1)CC3 | 15.6% (inactive)
13 | CC1(C)Cc2c(C#N)c(N3CCN(C(=O)c4ccco4)CC3)nc(Cc3ccccc3)c2CO1 | 72.3% (active)
14 | CC1(C)CC(=O)C(C=N)=C(O)C1 | 1.41% (inactive)
15 | CCCCCNc1nc(N2CCCC2)c2c(c1C#N)CCN(C)C2 | 95.5% (active)
16 | CN(C)CCC=C1c2ccccc2CCc2ccccc21 | 26.6% (inactive)
17 | Nc1c2c(nc3ccccc13)N(C1CCCCC1)CC2 | 38.8% (inactive)
18 | O=C(Nc1ccc(N2CCN(C(=O)c3ccccc3)CC2)c(Cl)c1)c1ccc(Br)o1 | 64.9% (active)
19 | CCSc1nnc(NC(NC(=O)c2ccco2)(C(F)(F)F)C(F)(F)F)s1 | -2.3% (inactive)
20 | O=C1OC(N2CCN(C/C=C/c3ccccc3)CC2)c2ccccc21 (stereo unspecified) | 7.88% (inactive)
21 | CC(=O)C(=[N+]=[N-])C(=O)NCc1ccccc1 | -2.8% (inactive)
22 | CC(C)COC(=O)CCNc1n[nH]c(=O)[nH]c1=O | 2.08% (inactive)
23 | OC1(c2cccc(C(F)(F)F)c2)CCN(c2ncnc3c2[nH]c2ccccc23)CC1 | 92.4% (active)
24 | COC(=O)CSc1nc2c(c(=O)n(C)c(=O)n2C)n1CCC(C)C | -2.98% (inactive)
25 | Cc1nc2c(o1)CCc1ccccc1C2O (stereo unspecified) | 0.13% (inactive)
26 | CNC(=O)c1cc2c(ccc3ccccc32)oc1=N | 9.88% (inactive)

Row | Structure (SMILES) | growth inhibition
27 | Cc1cccc(NC(=O)c2cc(N3CCOCC3)nc3ccccc23)c1 | 2.86% (inactive)
28 | CC(=O)Nc1ccc(OC(=O)CC2SC(=O)NC2=O)cc1 (stereo unspecified) | 1.99% (inactive)
29 | COC(=O)c1c(C)[nH]c(C(=O)OCc2ccc(F)cc2)c1C | 13% (inactive)
30 | CN(C)CCCN1c2ccccc2Sc2ccccc21 | 29.4% (inactive)
31 | Cc1nc(N2CCN(Cc3ccccc3)CC2)c(C#N)c2c1COC(C)(C)C2 | 17.5% (inactive)
32 | CNC(=O)c1cc2ccccc2o1 | -3.18% (inactive)
33 | CCN(CC)CCOC(=O)C(c1ccccc1)c1ccccc1 | 2.67% (inactive)
34 | Clc1ccc(-n2ncc3c(NCc4ccccn4)ncnc32)cc1 | 12.7% (inactive)
35 | COc1ccc(Cn2c(N)c(C#N)c3nc4ccccc4nc32)cc1OC | 11.7% (inactive)
36 | Cc1nc(SCC(=O)Nc2ccc3c(c2)OCO3)c(C#N)c2c1CCCC2 | 18.5% (inactive)
37 | CC1(C)CC(=O)C(C=NCCN2CCN(C(=O)C34CC5CC(CC(C5)C3)C4)CC2)=C(O)C1 | 3.05% (inactive)
38 | CC(=O)Oc1cccc2c1C(=O)c1c(OC(C)=O)cc(C(=O)O)cc1C2=O | 57.8% (active)
39 | Nc1nnc(Cc2ccc(Cl)c(Cl)c2)s1 | 18.2% (inactive)
40 | Cc1sc(-n2c(C)ccc2C)c(C#N)c1C | -0.27% (inactive)
41 | CN1CCN(CCCN2c3ccccc3Sc3ccc(Cl)cc32)CC1 | 0.16% (inactive)
42 | CC(C)c1nc2sc3c(c2c(=O)o1)CCCC3 | 0.69% (inactive)
43 | CN(CCCCCC(=O)/C=N/O)Cc1ccccc1 | 1.07% (inactive)
44 | COc1ccc(NC(=O)Nc2cccc(C(=O)N3CCOCC3)c2)cc1OC | 1.01% (inactive)
45 | Cc1cc2c(c(=O)o1)C(Cc1ccccc1)C(C#N)=C(N)O2 (stereo unspecified) | -0.57% (inactive)
46 | Cc1ccc(S(=O)(=O)N2CCN(c3nc(C(C)C)c4c(c3C#N)CC(C)(C)OC4)CC2)cc1 | 29.3% (inactive)
47 | COc1cc2nc(-c3ccccc3)nc(N3CCCC3)c2cc1OC | 2.86% (inactive)
48 | CCCSc1nnc2n(-c3ccccc3OC)c(=O)c3c4c(sc3n12)CCC4 | 15.6% (inactive)
49 | COc1ccc(C2=Nn3c(nnc3-c3ccccn3)SC2)cc1 | 50.1% (active)
50 | COc1ccc(C2=Nn3c(nnc3-c3ccccc3)SC2)cc1OC | 8.86% (inactive)
51 | CCCCCC(=O)N1CC2(CC)CN(C(=O)CCCCC)CC(CC)(C1)C2=O | 14.3% (inactive)
52 | Cc1oc2cc(O)ccc2c(=O)c1-c1cnn(-c2ccccc2)c1 | 28.4% (inactive)

Row | Structure (SMILES) | growth inhibition
53 | COc1ccccc1-c1c(C)oc2c(CN3CCN(C)CC3)c(O)ccc2c1=O | -0.86% (inactive)
54 | c1ccc(-n2ncc3c(NCC4CCCO4)ncnc32)cc1 (stereo unspecified) | 33.8% (inactive)
55 | O=C(O)C1CCCCN1S(=O)(=O)c1cccc2nsnc12 (stereo unspecified) | -0.55% (inactive)
56 | CCOc1ccc(-n2c3nc4ccccc4nc3c3c(=O)n(Cc4ccco4)cnc32)cc1 | 14.6% (inactive)
57 | CCOC(=O)CNC(=O)CCCCCC(=O)NCC(=O)OCC | -12.7% (inactive)
58 | COc1ccc(CCn2c(=N)c(C(=O)NCc3ccco3)cc3c(=O)n4ccccc4nc32)cc1OC | 48.2% (inactive)
59 | Cc1csc2nc(CSc3nc4ccccc4o3)cn12 | 29.3% (inactive)
60 | OC(CCN1CCCCC1)(c1ccccc1)C1CCCCC1 (stereo unspecified) | 1.96% (inactive)
61 | CCOC(=O)c1ccc(N=CC2=C(O)CC(c3ccco3)CC2=O)cc1 (stereo unspecified) | 8.87% (inactive)
62 | Cc1c(O)c(CN2CCCC2)cc2c1oc(=O)c1ccccc12 | 9.98% (inactive)
63 | CCCCOc1ccc(C(=O)OC2CC(C)N(C)CC2C)cc1 (stereo unspecified) | 90% (active)
64 | CN(C)CCCN1c2ccccc2CCc2ccc(Cl)cc21 | 85.6% (active)
65 | CCCCOc1ccc(C(=O)Nn2cnnc2)cc1 | -2.48% (inactive)
66 | CCCn1c(SCC#N)nc2c(c1=O)C1(CCCC1)Cc1ccccc1-2 | 21.2% (inactive)
67 | CC1(C)Cc2c(c(N3CCOCC3)nc3snc(N)c23)CO1 | 91% (active)
68 | O=C(NCCCn1ccnc1)C(Cc1ccccc1)N1C(=O)c2ccccc2C1=O (stereo unspecified) | 2.6% (inactive)
69 | CCN(CC)CCn1c(O)c(N=O)c2ccccc21 | 2.91% (inactive)
70 | CC1C[C@@]2(NC(=O)NC2=O)C(C)CN1C (stereo partly specified) | 2.94% (inactive)
71 | COc1cccc(-c2nnc3sc(-c4ccco4)nn23)c1 | 11.9% (inactive)
72 | CC(C)OC(=O)C(C#N)c1nc2ccccc2nc1N1CCN(Cc2ccc3c(c2)OCO3)CC1 (stereo unspecified) | 3.13% (inactive)
73 | CCOC(=O)c1[nH]c2ccc(OC)cc2c1C | 12.4% (inactive)
74 | CSc1nc(Oc2ccc(=O)[nH]n2)nc(N(C)C)n1 | 2.49% (inactive)
75 | COc1cccc(C(=O)Nc2ccc(-c3nnc(-c4ccco4)o3)cc2)c1 | 23.8% (inactive)
76 | CC1(C(=O)CSc2nc3ccccc3s2)CCC(=O)O1 (stereo unspecified) | 3.38% (inactive)
77 | COc1ccc2[nH]c(C)c(C(=O)CN3CCOCC3)c2c1 | -6.74% (inactive)
78 | C=CCOC(=O)C1=C(C)NC(SCC(=O)N(CC)CC)=C(C#N)C1c1ccccc1 (stereo unspecified) | 51.2% (active)

Row | Structure (SMILES) | growth inhibition
79 | CC(=O)Oc1ccc(C(c2ccc(OC(C)=O)cc2)c2ccccn2)cc1 | 14.2% (inactive)
80 | CCCCC(C(=O)O)C(C)CC(=O)Nc1cccc(C(=O)O)c1 (stereo unspecified) | -1.54% (inactive)
81 | N#Cc1c(NCCCO)nc(-c2ccccc2)c2c1CCCC2 | 32.5% (inactive)
82 | Oc1c(I)cc(I)c2cccnc12 | 74.1% (active)
83 | CC(C)C1Cc2c(sc3c2c(=O)n(Cc2ccccc2)c2nncn32)CO1 (stereo unspecified) | 25.2% (inactive)
84 | Cc1ccc2cc(CNC(C)C)c(=O)[nH]c2c1 | 2.25% (inactive)
85 | Nc1ncnc2c1ncn2[C@@H]1O[C@H](CO)[C@@H](O)[C@H]1O | 1.29% (inactive)
86 | Clc1ccc(Cn2c(CN3CCCC3)nc3ccccc32)cc1 | 29.6% (inactive)
87 | c1ccc(-c2nn3c(C4CCCCC4)nnc3s2)cc1 | 5.6% (inactive)
88 | OCCN(CCO)c1ncnc2c1sc1nc(N3CCOCC3)c3c(c12)CCCC3 | 58.3% (active)
89 | COc1ccc(-c2coc3cc(O)cc(O)c3c2=O)cc1 | 21.9% (inactive)
90 | CC1(C)Cc2c(C#N)c(NCCN3CCOCC3)nc(-c3ccco3)c2CO1 | 3.05% (inactive)
91 | COc1ccccc1C1CC(c2ccc(Cl)cc2)Nc2nc(N)nn21 (stereo unspecified) | 8.72% (inactive)
92 | N#CC(C#N)C(c1ccsc1)c1c(-c2ccccc2)[nH][nH]c1=O (stereo unspecified) | 7.27% (inactive)
93 | c1ccc(-c2nc(NCC3CCCO3)c3ccccc3n2)nc1 (stereo unspecified) | 60.2% (active)
94 | N#CC1=C(N)NC(SCc2ccc(F)cc2)=C(C#N)C12CCCCC2 | 84.3% (active)
95 | CCCc1cc(=O)oc2c(CN3CCN(C)CC3)c(O)c(Cl)cc12 | 1.1% (inactive)
96 | O=C(O)CCSc1ccc2ccccc2n1 | 1.45% (inactive)
97 | CN(C)CCCN1c2ccccc2Sc2ccc(Cl)cc21 | 92.2% (active)
98 | CN(C)c1cccc2c(S(=O)(=O)N3CCOCC3)cccc12 | 15.9% (inactive)
99 | COC(=O)c1cc2c(=O)n3cccc(C)c3nc2n(Cc2cccnc2)c1=N | 2.48% (inactive)
100 | CN1C(=O)c2c(sc3c2CCCC3)NC1c1ccccc1O (stereo unspecified) | 27.8% (inactive)
101 | CCCc1nc(N2CCCC2)c(C#N)c2c1CCCC2 | 20.2% (inactive)
